Screening data deposited in PubChem by National Center for Advancing Translational Sciences (NCATS).
Sampled rows, rich in hits. Any-hit rate of the full collection: about 19%.
TDP1 cell CPT: growth inhibition of DT40 Tdp1-/-;hTDP1 cells with camptothecin (screen for TDP1 inhibitors). chicken DT40 Tdp1-/-;hTDP1 cells + 20 nM CPT, ATP luminescence, 48 h. Potency, µM (titrated, usually from 46.2 µM), for inactives: top-dose activity change, negative = growth inhibition, most hits filed as inhibitors. 12% of 420,000 active; note: nearly all actives have a fitted effect of over 55% in size
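Chicken DT40 Tdp1-/- cells stably complemented with human TDP1 were seeded at 400 cells/well in medium containing 20 nM camptothecin, exposed to pin-transferred compounds, and grown at 37 °C for at least 48 hr. Viability was read as ATP luminescence.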
RORgamma inh: inhibitors of mouse ROR gamma transcriptional activity; P51450; Drosophila S2 Gal4-RORgamma UAS-luciferase reporter, 20 h; Potency, µM (top dose mostly 53.6 µM), for inactives: at the highest dose activity change, negative = inhibition, usual class: inhibitors; 5.4% of 310,000 active; note: nearly all actives have a fitted effect of over 60% in size
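Luciferase reporter read in Schneider cells carrying Gal4-RORγ (mouse) and UAS-Photinus luciferase; cells given compound 1 h before 700 uM copper sulfate induction, then incubated 20 h at ambient temperature.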
DT40 TDP1 no CPT: qHTS for Inhibitors of human tyrosyl-DNA phosphodiesterase 1 (TDP1): qHTS in cells in absence of CPT | 15% of 420,000 active | Potency, µM (series often up to 46.2 µM), for inactives: at the top dose activity change, negative = growth inhibition, most hits filed as inhibitors | DT40 Tdp1-/- hTDP1 cells, no CPT, ATP luminescence, 48 h; note: nearly all actives have a fitted effect of over 55% in size
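Seeded 400 DT40-hTDP1 cells/well (vehicle DMSO, no 20 nM CPT); pinned compounds; ≥48 hr at 37 °C; CellTiter-Glo luminescence as viability measure.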
VP16 counter: Gal4-VP16 reporter inhibition counter-screen | Drosophila S2 Gal4-VP16 UAS-luciferase, luminescence, 20 h | Potency, µM (top dose mostly 53.6 µM), for the others: at the highest dose activity, negative = inhibition, most hits filed as inhibitors | 3.5% of 310,000 active;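 note: Gal4-VP16 expression switched on by copper sulfate through the metallothionein promoter; nearly all actives have a fitted effect of over 50% in size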
TDP1 inh: blocks human tyrosyl-DNA phosphodiesterase 1. Q9NUW8. recombinant TDP1, AlphaScreen DNA substrate cleavage. Potency, µM (top dose mostly 130 µM), for the others: top-dose activity change, negative = inhibition, hits mostly inhibitors. 0.28% of 350,000 active; note: nearly all actives have a fitted effect of over 40% in size
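Compounds were preincubated with Tdp1 (1 nM final) for 15 min at room temperature before substrate (15 nM final) started a 5 min reaction; beads (10 ug/ml final) were then added for 10 min before AlphaScreen detection.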
Numbers without * were called inactive; [ ] = another dose, or the depositor's remark. Calls come from the whole dose curve; as a rule, active = well fitted curve in the direction sought with a large enough effect; inconclusive = small, poorly fitted or top-dose-only effect, or another doubt; inactive = no such curve, though single readings can be large; an effect the other way counts as inactive or inconclusive. % is set by controls: 0 for no effect and ±100 for the full control effect; potency is the fitted concentration of half-maximal effect.

What do the screens show for `CCOc1ccc2c(c1)C(C)=CC(C)(C)N2C(=O)Nc1ccccc1`?
TDP1 cell CPT: 5.8µM*; RORgamma inh: inconclusive; DT40 TDP1 no CPT: 26µM*; VP16 counter: inconclusive; TDP1 inh: 8%

Results for COC(=O)c1ccccc1NC(=S)NC(=O)c1cccc2ccccc12 ?
TDP1 cell CPT: 16µM*; RORgamma inh: 4.5µM*; DT40 TDP1 no CPT: inconclusive; VP16 counter: 18µM*; TDP1 inh: 8%

Results for CCOc1ccc(Nc2nc(N3CCCCC3)nc(N3CCCCC3)n2)cc1 ?
TDP1 cell CPT: -21%; RORgamma inh: -16%; DT40 TDP1 no CPT: inconclusive; VP16 counter: 1%; TDP1 inh: 1%

What do the screens show for `CCn1c(=O)n(CC)c2cc(N3CCCCC3)c(NC(=O)Nc3ccccc3C(F)(F)F)cc21`?
TDP1 cell CPT: 12µM*; DT40 TDP1 no CPT: 10µM*; TDP1 inh: 8%

Results for O=C(Cc1ccc(Cl)cc1)NCCS(=O)(=O)N1CCN(c2ccccc2F)CC1 ?
TDP1 cell CPT: 5.2µM*; DT40 TDP1 no CPT: 5.8µM*

Results for COc1cc2cnc(-c3ccccc3)cc2cc1OC ?
TDP1 cell CPT: 18µM*; DT40 TDP1 no CPT: inconclusive; TDP1 inh: 0%

How did CC(Oc1ccc(Cl)cc1Cl)C(=O)Nc1cccc(O)c1 (stereo not given) do in these assays?
TDP1 cell CPT: -16%; RORgamma inh: 8%; DT40 TDP1 no CPT: 0%; VP16 counter: -8%[10 µM]; TDP1 inh: 5%

Results for COc1ccc(-c2csc(N(Cc3ccccc3)C(=O)COc3ccc(Cl)cc3)n2)cc1 ?
TDP1 cell CPT: 21µM*; RORgamma inh: -11%; DT40 TDP1 no CPT: 18µM*; VP16 counter: -4%; TDP1 inh: 2%

Results for COC(=O)CNC(=O)/C=C/c1cc(Br)ccc1OC ?
TDP1 cell CPT: -16%; RORgamma inh: 12%; DT40 TDP1 no CPT: -21%; VP16 counter: -5%; TDP1 inh: 4%

How did CCC(=O)Nc1ccc(Cl)c(NC(=S)NC(C)=O)c1 do in these assays?
TDP1 cell CPT: 4%; RORgamma inh: 26%; DT40 TDP1 no CPT: -24%; VP16 counter: -2%; TDP1 inh: -3%

How did COc1ccc(NC2=Nc3cccc4cccc2c34)cc1OC do in these assays?
TDP1 cell CPT: 23µM*; RORgamma inh: -14%; DT40 TDP1 no CPT: 26µM*; VP16 counter: -3%; TDP1 inh: 7%

What do the screens show for `O=C(CN(c1ccc(Cl)c(C(F)(F)F)c1)S(=O)(=O)c1ccccc1)N/N=C/c1cccc2c1OCCO2`?
TDP1 cell CPT: inconclusive; RORgamma inh: -19%; DT40 TDP1 no CPT: inconclusive; VP16 counter: -9%; TDP1 inh: 7%

Results for CN(C)/C=C/C(=O)c1ccc(Cl)c([N+](=O)[O-])c1 ?
TDP1 cell CPT: -8%; RORgamma inh: -1%; DT40 TDP1 no CPT: inconclusive; VP16 counter: -18%; TDP1 inh: 9%

What do the screens show for `CC1CCN(C(=O)Cn2c(=O)n(CC3CCC(C(=O)NC(C)C)CC3)c(=O)c3sccc32)CC1` (stereo not given)?
TDP1 cell CPT: -19%; DT40 TDP1 no CPT: -23%; TDP1 inh: 2%

How did CC(=O)N=c1sc2nc3ccccc3nc2n1N(C(C)=O)C(C)=O do in these assays?
TDP1 cell CPT: -29%; RORgamma inh: 10µM*; DT40 TDP1 no CPT: -12%; VP16 counter: inconclusive; TDP1 inh: 2%

How did CC(=O)c1ccc(N2CCN(C(=O)COc3ccc(F)cc3)CC2)c(F)c1 do in these assays?
TDP1 cell CPT: inconclusive; RORgamma inh: inconclusive; DT40 TDP1 no CPT: 16µM*; VP16 counter: inconclusive; TDP1 inh: 2%

How did CC(=O)Nc1ccc(NC(=O)C2CC(=O)N(Cc3ccccc3)C2)cc1 (stereo not given) do in these assays?
TDP1 cell CPT: -2%; RORgamma inh: -15%; DT40 TDP1 no CPT: 4%; VP16 counter: 2%[10 µM]; TDP1 inh: -5%

What do the screens show for `COc1cc(/C=N/NC(N)=S)ccc1OCc1ccc(C)cc1`?
TDP1 cell CPT: 5.2µM*; RORgamma inh: 7.1µM*; DT40 TDP1 no CPT: 10µM*; VP16 counter: 8.9µM*; TDP1 inh: 7%
